From PubChem
This is a sample that favours compounds with a hit; in the whole collection about 11% have one here.
PNC inhibitor: High Content Assay for Compounds that inhibit the Assembly of the Perinucleolar Compartment | 140,000 tested, 3.1% active | PC3M PTB-GFP, PNC prevalence imaging, 16 h; hits give low values | activity change (PNC), negative = inhibition, % at 10 µM;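 active = readout at or below -70, meaning at least 70% loss of cells showing the perinucleolar compartment, a nuclear body marking cancer cells; inconclusive = readout between -30 and a set limit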
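PC3M cells stably expressing PTB-GFP, 750–1000 cells/well, treated 16 h at 37 °C with compound (23 nl of library stock), in duplicate. After paraformaldehyde fixation and Hoechst stain, imaged at 20x; PNC prevalence scored by image analysis.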
HPGD block: qHTS Assay for Inhibitors of HPGD (15-Hydroxyprostaglandin Dehydrogenase) | purified HPGD, NADH fluorescence kinetic, PGE2 substrate | Potency, µM, actives largely listed as inhibitors | 150,000 tested, 4.3% active
Target sequence (P15428 whole entry, looked up): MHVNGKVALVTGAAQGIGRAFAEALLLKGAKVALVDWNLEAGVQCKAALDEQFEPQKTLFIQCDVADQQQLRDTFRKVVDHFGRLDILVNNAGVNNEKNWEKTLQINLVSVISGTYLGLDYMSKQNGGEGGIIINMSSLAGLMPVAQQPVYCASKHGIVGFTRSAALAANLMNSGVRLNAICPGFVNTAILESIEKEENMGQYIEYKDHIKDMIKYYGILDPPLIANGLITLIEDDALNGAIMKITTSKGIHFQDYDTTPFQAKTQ
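NADH formation kinetics: reaction with 30 uM PGE2 and 1 mM NAD+ (final), 20 nM enzyme, Tris-HCl pH 8 with Tween 20, after 15 min compound preincubation at room temperature. Fluorescence change, last versus first of five reads.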
ALDH1A1 block: qHTS Assay for Inhibitors of Aldehyde Dehydrogenase 1 (ALDH1A1); 220,000 tested, 7.3% active; Purified ALDH1A1, NADH fluorescence, propionaldehyde substrate; Potency, µM (top dose mostly 75.3 µM), hits mostly inhibitors; AID 1030, 2008; Aldehyde dehydrogenase 1A1 (Homo sapiens), P00352
Each line names hits and unclear results; the compound was inactive in the other large screens; ! = a repeat was not active. Unless noted, calls come from the whole dose curve; as a rule, active = well fitted inhibition curve with a large enough effect (not every such curve was filed as active); inconclusive = small, poorly fitted or top-dose-only effect, or another doubt; inactive = no such curve, though single readings can be large or run the other way.

Cn1c2ccccc2c2nn(-c3ccccc3)c(=O)cc21	ALDH1A1 block 13µM
N/C(=N\OC(=O)N1CCOCC1)c1ccc(Br)cc1	none (no result: PNC inhibitor, HPGD block)
Cc1ccc(N2C(=O)[C@@H]3[C@H](C2=O)C2c4ccccc4C=CN2[C@@H]3C(=O)c2ccco2)c(C)c1 (stereo partly drawn)	PNC inhibitor inconclusive, HPGD block 35.5µM, ALDH1A1 block 7.94µM
Cc1nnc(SCc2ccccc2CSc2nnc(C)s2)s1	none (no result: PNC inhibitor, HPGD block)
O=C(c1ccncc1)N1CCC2(CCCN(c3ccccc3)C2)CC1	none (no result: PNC inhibitor)
Nc1ccc(N2CCOCC2)c2nonc12	ALDH1A1 block 20µM (no result: PNC inhibitor, HPGD block)
Cc1ccc(-c2nn(CC(=O)NCc3ccco3)c(=O)c3ccccc23)cc1	PNC inhibitor -111
Cc1ccc(S(=O)(=O)Oc2ccc(/C=N/N=C3/NC(=O)C(CC(=O)O)S3)cc2)cc1 (stereo not drawn)	none (no result: PNC inhibitor, HPGD block)
CCC(=O)N1CCc2cc(S(=O)(=O)CCC(=O)N3CCc4ccccc4C3)ccc21	PNC inhibitor inconclusive, ALDH1A1 block 12.6µM
Cc1ccc(S(=O)(=O)NC(=O)Nc2ncn[nH]2)cc1	none (no result: PNC inhibitor)
CCCOc1ccc(N2C(=O)CC(N3CCN(S(=O)(=O)c4ccccc4)CC3)C2=O)cc1 (stereo not drawn)	ALDH1A1 block inconclusive
CC1=C(C(=O)OC(C)C)C(/C=C/c2ccccc2)NC(=O)N1 (stereo not drawn)	none
COc1ccc(N2CCN(C(=O)CCN3C(=S)NC(C)(C)CC3C)CC2)cc1 (stereo not drawn)	none (no result: PNC inhibitor, HPGD block)
CNc1nc(CCN2C(=O)c3ccccc3C2=O)cs1	ALDH1A1 block inconclusive
CC(C)CO/N=C1/C[C@@H](O)[C@@H](O)[C@@H]2[C@@H]3C(=O)N([C@@H](C)c4ccccc4)C(=O)[C@H]3CC[C@@H]12	none (no result: PNC inhibitor, HPGD block)
Cc1cc(/C=N/N2CCN(C)CC2)c(C)n1-c1ccccc1F	ALDH1A1 block 11.2µM (no result: PNC inhibitor, HPGD block)
CC1CCc2c(nc3ncnn3c2NCCN(C)C)C1 (stereo not drawn)	none (no result: PNC inhibitor, HPGD block)
CC(C)=NN/C(N)=N/C(=S)Nc1ccc(C)cc1	PNC inhibitor inconclusive, ALDH1A1 block inconclusive
Cc1ccc(S(=O)(=O)Oc2ccc(/C=N/NC(=O)c3cccnc3)cc2)cc1	ALDH1A1 block 13µM (no result: PNC inhibitor, HPGD block)
COc1ccc(-c2csc(-c3cc4ccccc4oc3=N)n2)cc1	PNC inhibitor -93, ALDH1A1 block inconclusive
Cn1c(=O)[nH]c(=O)c2c1nc(Br)n2CCSc1ncccn1	none
COc1ccccc1CCn1c(=O)c(C)nc2cncnc21	none (no result: PNC inhibitor)
CS(=O)(=O)Nc1ccc([N+](=O)[O-])cc1OC1CCCCC1	ALDH1A1 block 22µM (no result: PNC inhibitor)
COc1ccc(NC(=O)CCCC2CCCCC2)cc1S(=O)(=O)N1CCCCC1	PNC inhibitor inconclusive, ALDH1A1 block inconclusive
O=C(Nc1ccccc1)N1CCn2c1nc1ccccc12	PNC inhibitor inconclusive
O=C(O)C1CCN(c2ccccc2[N+](=O)[O-])CC1	none (no result: PNC inhibitor, HPGD block)
O=C(CC(c1ccco1)C1CCCCC1=O)c1ccccc1 (stereo not drawn)	ALDH1A1 block inconclusive
CC(C)CCn1c(CN2CCOCC2)nc2c1c(=O)n(C)c(=O)n2C	PNC inhibitor inconclusive, ALDH1A1 block 14µM
Cc1cccc(C)c1N=Cc1c(C(F)(F)F)[nH][nH]c1=O	none (no result: PNC inhibitor, HPGD block)
CC(C)C(c1nnnn1C(C)(C)C)N1CCC(Cc2ccccc2)CC1 (stereo not drawn)	ALDH1A1 block 22.4µM
Cc1c(C(=O)OCCOc2ccc(Br)cc2)sc(=S)n1C	none (no result: PNC inhibitor, HPGD block)
CC(C)(C)NC(=O)CC1C(=O)NCCN1Cc1c(F)cccc1Cl (stereo not drawn)	none (no result: PNC inhibitor, HPGD block)
O=C(c1csnn1)N1CCC2(CCN(Cc3cc(C(F)(F)F)cc(C(F)(F)F)c3)CC2)CC1	none (no result: PNC inhibitor)
CC(=O)c1cc(-c2ccccc2)n(CC(=O)Nc2cccc(C)c2)c1C	none
O=C1OCCC1Sc1nnc(-c2ccc(Br)cc2)o1 (stereo not drawn)	none
Cc1nn(Cc2ccccc2)c(Cl)c1C(=O)NCCc1ccccc1	none
O=S1(=O)CC(O)C(NCc2ccco2)C1 (stereo not drawn)	none
Cc1ccc(SCc2[nH]nc3c2C2(CCSCC2)C(C#N)=C(N)O3)cc1	ALDH1A1 block 10µM
COc1c(O)ccc(/C=C(\C#N)c2nc3ccccc3[nH]2)c1[N+](=O)[O-]	PNC inhibitor inconclusive, HPGD block 28µM
COc1ccc(-c2n[nH]c(=S)n2CC(C)C)cc1	none
CC(NS(=O)(=O)c1ccc(OCC(=O)Nc2cccc([N+](=O)[O-])c2)cc1)c1ccccc1 (stereo not drawn)	none
CCCCNC(=O)c1onc(CSc2ccc(C)c(C)c2)c1C(=O)O	PNC inhibitor inconclusive
COc1ccc(C(=O)Nc2ccc(-c3ccc(NC(=O)c4ccc(OC)cc4)c(OC)c3)cc2OC)cc1	HPGD block inconclusive, ALDH1A1 block inconclusive
CCc1c(C)sc(NC(=O)c2ccccc2[N+](=O)[O-])c1C(N)=O	ALDH1A1 block inconclusive
Cc1ccc(NC(=O)c2cc(=O)c3ccccc3o2)cc1S(=O)(=O)N1CCCCC1	ALDH1A1 block 31.6µM (no result: PNC inhibitor, HPGD block)
Cc1cccc(C)c1NC(=O)CCCCCC1NC(=O)NC1C (stereo not drawn)	none (no result: PNC inhibitor, HPGD block)
O=c1[nH]c(S)c(/C=C2\C=Nc3ccccc32)s1	ALDH1A1 block 25.1µM (no result: PNC inhibitor, HPGD block)
COc1ccc(NCc2nnc(SCC(=O)Nc3cc(C)cc(C)c3)o2)cc1	ALDH1A1 block 3.2µM
CCCCNC(=O)C(c1ccc(OCC(=O)OC)c(C(=O)OC)c1)N(CCOC)C(=O)CCCCCN1C(=O)NC(c2ccc(-c3ccccc3)cc2)C(C(=O)OCc2ccccc2)=C1C (stereo not drawn)	none (no result: PNC inhibitor)
Cc1ccc(NC(=O)CCn2cc(C(F)(F)F)ccc2=O)cc1	none (no result: PNC inhibitor, HPGD block)
COC(=O)c1ccc(NS(=O)(=O)c2cc(C)ccc2OC)cc1	HPGD block inconclusive
O=c1cc(-c2ccc(O)cc2)oc2cc(O)cc(O)c12	HPGD block 31.6µM!, ALDH1A1 block 1.78µM! (no result: PNC inhibitor)
COc1cc(C#N)ccc1OCC(=O)Nc1cccc(S(=O)(=O)N2CCCC2)c1	ALDH1A1 block 13µM (no result: PNC inhibitor, HPGD block)
N#Cc1c(-c2ccccc2)nc(-c2ccncc2)[nH]c1=O	none (no result: PNC inhibitor, HPGD block)
Cc1cc(C(=O)Nc2ccc(N3CCCC3)c(Cl)c2)ccc1[N+](=O)[O-]	ALDH1A1 block 20µM
COc1ccc(OCCC(=O)NC2CCCCC2)cc1	none (no result: PNC inhibitor, HPGD block)
COc1cccc(CC2(CO)CCCN(Cc3ccc4c(c3)OCCO4)C2)c1 (stereo not drawn)	none (no result: PNC inhibitor, HPGD block)
O=C(c1ccccc1SCc1ccc(F)cc1)N1CCOCC1	none (no result: PNC inhibitor, HPGD block)
CCCCCCCCS(=O)C1CCS(=O)(=O)C1 (stereo not drawn)	PNC inhibitor inconclusive
COc1ccc(C2COc3c(ccc(O)c3OC)C2)c(OC)c1O (stereo not drawn)	none (no result: PNC inhibitor)
COC(=O)c1c(NC(=O)c2nc3ccccc3s2)sc2c1CCN(C(C)=O)C2	ALDH1A1 block 13µM
CC(C)NC(=O)NC(=O)COC(=O)c1ccc(S(=O)(=O)Nc2ccccc2)cc1	none (no result: PNC inhibitor, HPGD block)
O=C(/C=C/c1ccco1)N1CCN(S(=O)(=O)c2cccs2)CC1	ALDH1A1 block 7.08µM (no result: PNC inhibitor, HPGD block)
CC(=O)Nc1ccc(NC(=O)C2CCN(C(=O)c3cccs3)CC2)cc1	ALDH1A1 block 13µM (no result: PNC inhibitor, HPGD block)
COc1cc(NC(=O)C2CCC(CNc3c(N4CCCCC4)c(=O)c3=O)CC2)cc(OC)c1 (stereo not drawn)	none
COc1ccc(C2C(C(=O)O)CCC(=O)N2c2ccc(OC)cc2)cc1 (stereo not drawn)	none
